# Out of some 200,000 compounds screened, about 18,000 (9%) were called active. The list comes from a sample in which actives are over-represented; it also holds similar structures and randomly drawn compounds. Unmarked numbers belong to inactive results. Cut-off read from the data, not from the text of the source: active = inhibition above about 50%; inactive = the rest.
# Assay: Leishmania major promastigote growth inhibition, primary screen (AID 1063);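 note: promastigotes grown with compound for 44 hours at 28 °C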
# Settings: Leishmania major promastigotes, resazurin fluorescence viability; at 10 µM; active compounds read high
row,Structure (SMILES),inhibition
1,COC(=O)c1ccc(NC(=O)CSc2nnc(CNc3ccc(OC)cc3)n2C)cc1,9.68%
2,COc1cccc(OC)c1C(=O)NC(=S)Nc1ccc(N2CCOCC2)c(Cl)c1,21.4%
3,COC(=O)N/N=C/c1cn(CCCOc2ccc(C)cc2)c2ccccc12,55.6% (active)
4,O=C(NC1CCCCC1)C1CCCN(S(=O)(=O)c2ccc(Br)s2)C1 (stereo not drawn),12.5%
5,CCCOc1ccc(N/C=C/C(=O)C(C)(C)C)cc1,-5.85%
6,COc1ccc(S(=O)(=O)N2CCN(C(=O)c3cc(C)oc3C)CC2)cc1,8.89%
7,Cc1cccc(N(CC(=O)N=Nc2c(O)[nH]c3ccccc23)S(C)(=O)=O)c1C,95.3% (active)
8,Cc1ccc(C(=O)N/C(=C\c2cccs2)C(=O)NCCc2ccccn2)cc1C,16.6%
9,Cc1ccc(CN2CCN(/N=C/c3cccnc3)CC2)c(C)c1,13.4%
10,CCOC(=O)CSc1nnc(NC(=O)c2cccc(S(=O)(=O)N3CCCC3)c2)s1,-6.49%
11,O=C(Cn1c(-c2cscn2)nc2ccccc21)Nc1ccc(Cl)cc1,16.4%
12,CC(=O)c1cccc(NC(=O)[C@@H](NC(N)=O)C(C)C)c1,6.23%
13,O=C(CSc1cccc2cccnc12)N/N=C/c1cccnc1,101% (active)
14,CC(=O)Nc1ccc(-c2csc(NC(=O)Nc3ccccc3)n2)cc1,58.2% (active)
15,COc1ccc(C(=O)Nc2ncc3c(n2)-c2ccccc2CC3)cc1,33.3%
16,COc1ccc(Cn2c(-c3ccc(Cl)cc3)c[n+]3ccccc23)cc1,99.2% (active)
17,COCCN(CCOC)C(=S)Nc1ccccc1Cl,-4.19%
18,S=c1[nH]nc(-c2cccnc2)n1/N=C/C(Cl)=C\c1ccccc1,86% (active)
19,CN(CC(=O)NCCc1ccccn1)S(=O)(=O)c1ccc(Cl)cc1,6.18%
20,CCC1CCCCN1S(=O)(=O)Cc1ccccc1Cl (stereo not drawn),3.99%
21,O=C(CSCc1ccc(Br)cc1)Nc1ccc(S(=O)(=O)N2CCCCCC2)cc1,6.78%
22,O=[N+]([O-])c1cc(S(=O)(=O)CCCN2CCOCC2)ccc1F,1.38%
23,O=C(COC(=O)c1c2c(nc3ccccc13)CCCC2)c1ccc(Br)s1,96.8% (active)
24,COc1ccc(C(=O)O/N=C(\N)Cc2ccc(Cl)cc2Cl)cc1OC,71.9% (active)
25,COC(=O)C1=C(C)N(C)C(=S)NC1c1cc(OC)ccc1OC (stereo not drawn),3.3%

row,Structure (SMILES),inhibition
1,CCN(CC)CC1(O)CCN(C(=O)c2ccc(Cl)c(Cl)c2)CC1,99.6% (active)
2,CC(C)N(Cc1ccccc1)C(=O)COC(=O)c1cnccn1,-4.04%
3,Cc1cc(C)c2nc3nc(C)cc(C)c3c(N)c2c1,100% (active)
4,O=C(Nc1ccc2oc(-c3ccccc3F)nc2c1)c1ccco1,9.45%
5,CC1CCCCN1S(=O)(=O)c1ccc(S(=O)(=O)N(CC(=O)Nc2ccccc2)Cc2cccs2)cc1 (stereo not drawn),-0.93%
6,Cc1ccc(NC(=O)c2csc3c2CCCC3)cc1,12.4%
7,COc1ccccc1OCc1ccc(C(=O)N2CCN(C)CC2)o1,-7.4%
8,C=C(C)Cn1c(C)cc(C)c(S(=O)(=O)c2ccccc2C)c1=O,96% (active)
9,COC(=O)c1ccc(N(CC(=O)NC2CCCC2)C(=O)CNC(=O)c2ccco2)cc1,-5.36%
10,CCCCCCCCCCOC(=O)C[N+](C)(C)CC1CCCCC1O (stereo not drawn),-3.34%
11,COC(=O)C1=C(C)N(C(C)c2ccccc2)C(=O)/C1=C\c1ccco1 (stereo not drawn),12.7%
12,CC(C)CNC(=O)C(=O)NCc1ccccc1,-6.83%
13,O=C(CSc1nn(-c2ccc(F)cc2)c(=S)s1)NC1CCS(=O)(=O)C1 (stereo not drawn),2.16%
14,O=C1N(c2ccc(Cl)cc2)C(c2ccc(Cl)cc2)N2CCCN12 (stereo not drawn),-2.86%
15,O=C(CCCc1ccccc1)NCc1ccccc1,-8%
16,Cc1cccc2cc(CN(Cc3cccs3)C(c3nnnn3C3CCCC3)C(C)C)c(=O)[nH]c12 (stereo not drawn),90.3% (active)
17,CCN(CCCCOC(=O)c1ccc(OC)c(OC)c1)C(C)Cc1ccc(OC)cc1 (stereo not drawn),100% (active)
18,Cn1cnc([N+](=O)[O-])c1Nc1ccccc1O,-4.52%
19,O=C(NC(Nc1nc2ccc([N+](=O)[O-])cc2s1)(C(F)(F)F)C(F)(F)F)c1ccccc1,100% (active)
20,O=C1CC(=O)Nc2cc(S(=O)(=O)N3CCN(c4cccc(C(F)(F)F)c4)CC3)ccc2N1,-5.33%
21,CN(C(=O)CSc1nncc2ccccc12)C1CCCCC1,0.99%
22,Cc1ccc(S(=O)(=O)Nc2nc3ccccc3s2)cc1[N+](=O)[O-],-8.33%
23,COC(=O)c1nc(NC(=O)c2ccc(C(C)(C)C)cc2)n[nH]1,-4.46%
24,COc1ccc(OC)c(Cc2nnc(CCC(=O)NC3CCCC3)o2)c1,-0.8%
25,CC1CCCCC1NC(=O)/C(C#N)=C/C=C/c1ccccc1[N+](=O)[O-] (stereo not drawn),69% (active)

row,Structure (SMILES),inhibition
1,COc1ccc(C2CC(c3cccs3)=NN2c2ccc(F)cc2)cc1OC (stereo not drawn),15.6%
2,COc1ccc(CCNc2nc(-c3cccc(NC(C)=O)c3)cs2)cc1OC,3.47%
3,O=C(COC(=O)CNC(=O)c1ccco1)Nc1ccc(F)cc1,-2.3%
4,COc1ccc2c(c1)CCC/C2=N\OC(=O)c1ccccc1F,-7.06%
5,O=[N+]([O-])c1ccc2oc(-c3cccc(O)c3)nc2c1,-1.6%
6,CC(Sc1nncn1C)C(=O)Nc1cc(C(F)(F)F)ccc1N1CCOCC1 (stereo not drawn),-8.57%
7,O=[N+]([O-])c1cccc(-c2nnc3c4ccccc4c4ccccc4n23)c1,22%
8,COCCn1c(C)cc(C(=O)CSc2nc3ccccc3c(=O)n2C(C)COC)c1C (stereo not drawn),15.4%
9,COc1cccc(CN(C)CC(=O)Nc2ccccc2C(=O)Nc2ccccc2)c1,16.9%
10,OC(COc1ccc(CN2CCSCC2)cc1)CN1CCCCC1 (stereo not drawn),19%
11,S=c1[nH]nc(-c2cccs2)n1/N=C/c1cccs1,-14.7%
12,CCC1CCCCN1C(=O)CSc1nc(C)cc(C)n1 (stereo not drawn),11.3%
13,CCN(CC)CCNC(=O)Cn1cnc2sc(C)c(S(=O)(=O)N3CCOCC3)c2c1=O,-1.31%
14,COC(=O)c1cccc(N(C(=O)c2ccco2)C(C(=O)NC2CCCC2)c2ccco2)c1 (stereo not drawn),51.8% (active)
15,CSc1ccc(C(=O)C2CCCN(C(=O)c3ccc(C)nc3)C2)cc1 (stereo not drawn),-4.42%
16,CC(=O)c1c(C)[nH]c(C(=O)OCC(=O)NCCC(C)C)c1C,3.75%
17,COc1cccc(C(=O)N2CCCC(CCC(=O)NCc3ccc(F)c(F)c3)C2)c1 (stereo not drawn),6.37%
18,O=C(Nc1cccc(Cl)c1)c1cc([N+](=O)[O-])ccc1N1CCN(CCO)CC1,0.91%
19,CCn1c(SCc2cc(=O)n3ccsc3n2)nc2ccccc21,-1.53%
20,CCOC(=O)c1c(CN(C)C)n(-c2ccccc2)c2cc(Br)c(O)cc12,15.6%
21,CN(CC(=O)NC1CCCC1)S(=O)(=O)c1cnc[nH]1,-0.93%
22,Cc1ccnc(NC(=O)CCCOc2ccccc2)c1,-3.55%
23,COc1ccc(C2C(C#N)=C(N)Oc3n[nH]c(C)c32)cc1CN1CCN(c2ccc(F)cc2)CC1 (stereo not drawn),60.8% (active)
24,CCC(=O)Nc1cc(C(F)(F)F)ccc1N1CCCC1,-2.29%
25,c1ccc(CSCCc2ccncc2)cc1,1.66%

row,Structure (SMILES),inhibition
1,Cn1c(=N)n(CC(O)c2cccs2)c2ccccc21 (stereo not drawn),1.42%
2,Cc1cc(N)n2nc(-c3ccc(C(C)(C)C)cc3)cc2n1,80.3% (active)
3,COCCCNC(=O)C1CCC(CNS(=O)(=O)c2ccc(OC)cc2)CC1 (stereo not drawn),-4.6%
4,COc1ccc(CN(C(=O)c2cccs2)c2nccs2)cc1OC,0.69%
5,O=C(Nc1nnc(Cc2ccccc2)s1)c1cnccn1,1.06%
6,CCOc1ccc(C(c2c(C)[nH][nH]c2=O)c2c(C)[nH][nH]c2=O)cc1OCC,22.5%
7,Cc1cc(NC(=O)CSc2nc3cc(Cl)ccc3c(=O)n2Cc2ccco2)no1,4.4%
8,COC(=O)c1sccc1NC(=O)c1cc(OC)c(OC)c(OC)c1,8.27%
9,COc1nc(N=C(N)N)nc2c(C)cccc12,29%
10,CN1C(=O)/C(=C/c2ccco2)SC1=Nc1cccc(C(=O)O)c1,-6.02%
11,CN(C)C(CNC(=O)c1cccc(C#N)c1)c1ccco1 (stereo not drawn),3.86%
12,CN1CCNC(=O)C1CC(=O)N1CC=C(c2ccc(F)cc2)CC1 (stereo not drawn),-0.97%
13,Cc1cc(C)nc(/N=C2\NC(=O)CC(C(=O)O)N2c2ccc(Cl)cc2Cl)n1 (stereo not drawn),-2.66%
14,COc1cccc(CNC(=O)Cc2csc(Nc3nc(=S)[nH]c4ccccc34)n2)c1,2.33%
15,Cc1onc(-c2ccccc2Cl)c1C(=O)NCCn1ccc2ccccc21,5.91%
16,COc1cc(/C=C2\SC(=S)N(Nc3ncc(C(F)(F)F)cc3Cl)C2=O)cc(OC)c1OC,-11.1%
17,Cc1cccc(NC(=O)N(Cc2cc3cc(C)cc(C)c3[nH]c2=O)CC2COCCO2)c1 (stereo not drawn),37.5%
18,CCOC(=O)c1cc2n(c1N)-c1ccccc1C2=O,1.96%
19,COc1ccc(-c2nnc(SC(C)C#N)o2)cc1 (stereo not drawn),-3.1%
20,Cc1c(Br)c([N+](=O)[O-])nn1CC(=O)N1CCN(Cc2ccccc2)CC1,0.53%
21,N=c1n(CCc2ccccc2)c2ccccc2n1Cc1ccccc1F,97.3% (active)
22,COc1cc(C(=O)N2CCN(C/C=C/c3ccccc3)CC2)cc(OC)c1C,54.7% (active)
23,COc1ccc(CSc2nc(N3CCOCC3)c3c(c2C#N)CC(C)(C)OC3)cc1,66.8% (active)

# From PubChem BioAssay AID1063 (University of Pittsburgh Molecular Library Screening Center, 2008)
